From PubChem
Sampled rows, rich in hits. Any-hit rate of the full collection: about 7%.
BAZ2B block – inhibitors of human BAZ2B bromodomain; Q9UIF8; AlphaScreen BAZ2B-H3K14Ac peptide displacement; Potency, µM (titrated, usually from 114 µM), hits mostly inhibitors; 360,000 tested, 4.4% active; AID 504333; also: nearly all actives have a fitted effect of over 60% in size
Target sequence (Q9UIF8 whole entry, looked up): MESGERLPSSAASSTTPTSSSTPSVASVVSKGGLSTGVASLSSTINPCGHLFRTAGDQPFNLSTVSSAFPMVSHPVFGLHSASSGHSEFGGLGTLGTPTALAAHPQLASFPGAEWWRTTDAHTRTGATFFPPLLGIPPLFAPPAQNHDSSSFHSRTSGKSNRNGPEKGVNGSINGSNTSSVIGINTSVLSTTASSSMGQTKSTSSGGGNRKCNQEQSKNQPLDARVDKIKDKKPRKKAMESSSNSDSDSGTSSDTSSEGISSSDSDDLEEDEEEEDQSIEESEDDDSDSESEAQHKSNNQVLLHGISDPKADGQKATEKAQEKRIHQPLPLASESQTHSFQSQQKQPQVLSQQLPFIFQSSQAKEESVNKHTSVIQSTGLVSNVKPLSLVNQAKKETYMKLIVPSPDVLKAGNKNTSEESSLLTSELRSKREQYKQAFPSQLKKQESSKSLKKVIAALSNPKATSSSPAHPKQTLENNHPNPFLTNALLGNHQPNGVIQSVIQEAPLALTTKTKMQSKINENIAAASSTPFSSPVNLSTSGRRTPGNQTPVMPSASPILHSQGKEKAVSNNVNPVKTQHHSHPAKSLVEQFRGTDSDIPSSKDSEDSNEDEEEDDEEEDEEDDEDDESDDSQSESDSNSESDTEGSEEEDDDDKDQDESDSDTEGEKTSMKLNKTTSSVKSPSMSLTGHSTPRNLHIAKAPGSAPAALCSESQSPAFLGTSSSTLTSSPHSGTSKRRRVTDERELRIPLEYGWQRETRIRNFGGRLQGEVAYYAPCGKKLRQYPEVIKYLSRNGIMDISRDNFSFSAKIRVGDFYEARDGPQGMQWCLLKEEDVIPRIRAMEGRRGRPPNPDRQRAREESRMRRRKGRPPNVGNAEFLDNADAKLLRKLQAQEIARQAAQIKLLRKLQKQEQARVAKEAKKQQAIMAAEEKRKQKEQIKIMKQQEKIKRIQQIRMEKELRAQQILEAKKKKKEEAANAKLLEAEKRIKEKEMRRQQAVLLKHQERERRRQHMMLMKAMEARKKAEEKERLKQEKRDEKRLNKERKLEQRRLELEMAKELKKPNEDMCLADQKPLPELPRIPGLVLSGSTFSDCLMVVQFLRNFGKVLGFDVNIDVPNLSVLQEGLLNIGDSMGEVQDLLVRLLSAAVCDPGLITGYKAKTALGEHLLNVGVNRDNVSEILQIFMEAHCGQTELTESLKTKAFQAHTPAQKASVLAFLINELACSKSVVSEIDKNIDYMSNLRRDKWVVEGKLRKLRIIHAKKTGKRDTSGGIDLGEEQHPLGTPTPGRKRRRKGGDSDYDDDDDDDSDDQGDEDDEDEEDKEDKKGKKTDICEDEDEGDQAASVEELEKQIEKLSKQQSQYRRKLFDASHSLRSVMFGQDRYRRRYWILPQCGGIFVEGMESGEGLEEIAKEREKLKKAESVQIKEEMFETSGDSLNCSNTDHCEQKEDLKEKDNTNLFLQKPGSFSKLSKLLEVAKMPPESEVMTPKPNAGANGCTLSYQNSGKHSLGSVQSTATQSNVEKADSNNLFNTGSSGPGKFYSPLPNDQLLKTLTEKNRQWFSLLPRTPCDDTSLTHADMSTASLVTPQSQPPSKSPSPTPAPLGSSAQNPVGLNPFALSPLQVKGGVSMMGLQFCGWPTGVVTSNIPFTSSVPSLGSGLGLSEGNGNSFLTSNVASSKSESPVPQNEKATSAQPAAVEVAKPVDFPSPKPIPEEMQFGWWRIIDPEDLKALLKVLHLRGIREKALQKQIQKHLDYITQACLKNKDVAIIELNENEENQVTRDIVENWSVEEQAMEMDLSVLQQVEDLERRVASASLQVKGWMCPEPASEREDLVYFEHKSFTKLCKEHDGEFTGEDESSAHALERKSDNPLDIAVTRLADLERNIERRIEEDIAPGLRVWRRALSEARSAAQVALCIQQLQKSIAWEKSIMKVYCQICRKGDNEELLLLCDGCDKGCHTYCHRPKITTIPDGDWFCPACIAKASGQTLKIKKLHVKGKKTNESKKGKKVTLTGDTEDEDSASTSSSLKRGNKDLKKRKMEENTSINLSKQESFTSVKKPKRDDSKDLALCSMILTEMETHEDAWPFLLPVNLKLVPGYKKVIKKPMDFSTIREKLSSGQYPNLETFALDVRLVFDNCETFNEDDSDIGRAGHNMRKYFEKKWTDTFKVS
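Multi-concentration screen (max 110 uM) measuring displacement of acetylated histone H3 peptide from BAZ2B by AlphaScreen, using 50 nM protein, 50 nM peptide and 10 ug/mL streptavidin donor plus Ni-chelate acceptor beads.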
JMJD2A Tudor inh – inhibitors of human JMJD2A Tudor domain. AlphaScreen JMJD2A-Tudor / H3K4me3 peptide binding. Potency, µM (highest dose often 114 µM), hits mostly inhibitors. 390,000 tested, 4.4% active; also: nearly all actives have a fitted effect of over 50% in size
KAT2A inh – inhibitors of human GCN5L2 histone acetyltransferase; Q92830; GCN5L2 HAT assay, ThioGlo1 CoA-SH fluorescence; Potency, µM (doses to about 58.9 µM), most hits filed as inhibitors; 390,000 tested, 0.21% active; AID 504327
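Titration-based screen in which CoA formation is detected via maleimide probe ThioGlo1 (50uM) turning fluorescent on thiol reaction; substrates H3(1-25) 75uM and acetyl-CoA 70uM, GCN5L2 20nM, 20 min incubation at room temperature.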
HP1b chromo inh – blocks HP1-beta chromodomain binding to methylated histone tails | P83916 | AlphaScreen HP1-beta / biotin-H3K9me3 peptide binding | Potency, µM (series often up to 114 µM), most hits filed as inhibitors | 390,000 tested, 0.56% active; also: nearly all actives have a fitted effect of over 70% in size
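HP1-beta protein (50 nM final) preincubated 30 min at room temperature with biotinylated H3(1-18)K9me3 peptide (50 nM) in PBS pH 7.4, 0.01% Tween-20, then compound added for 30 min. AlphaScreen streptavidin donor/nickel chelate acceptor beads (10 ug/mL final), 30 min dark, luminescence read.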
PI5P4Ka inh – PI5P4K alpha (human) kinase inhibition | P48426 | PI5P4Kalpha enzyme, ADP-Glo luminescence, 60 min; hits give low values | max response, % | 330,000 tested, 1.2% active | AID 652105; active = max response of -50% or lower; inconclusive = between -30% and -50%; inactive = -30% or higher; also: value at the top dose of about 77 µM
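ADP-Glo luminescence end-point after a 60 min room-temperature kinase reaction. PI5P4Kalpha and substrate in HEPES pH 7.4 buffer with EGTA, 0.1% CHAPS and 5% DMSO; ATP at 5 microM final.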
PLK1 PBD block – inhibitors of human PLK1 polo-box domain binding | P53350 | Plk1 PBD binding of FITC phosphopeptide, fluorescence polarization | Potency, µM, hits mostly inhibitors | 360,000 tested, 2.8% active; also: series mostly up to about 57 µM; nearly all actives have a fitted effect of over 65% in size
Numbers stand for hits; 0 = inactive; ? = inconclusive; - = no result shown; [ ] = dose if it differs, or a comment. Unless noted, calls follow the shape of the dose curve; as a rule, active = well fitted curve in the direction sought with a large enough effect; inconclusive = small, poorly fitted or top-dose-only effect, or another doubt; inactive = no such curve, though single readings can be large; an effect the other way counts as inactive or inconclusive.

SMILES	BAZ2B block	JMJD2A Tudor inh	KAT2A inh	HP1b chromo inh	PI5P4Ka inh	PLK1 PBD block
CCOC(=O)c1cc2occc2n1CC(=O)N1CCCc2ccccc21	79.4µM	?	0	0	0	0
CCOc1ccc(OCCOCCN2CCc3ccccc3C2)cc1	56.2µM	2.82µM	0	?	0	0
CC[n+]1c(/C=C/C=C2/N(C)c3ccccc3C2(C)C)sc2ccccc21	-	-	28µM	-	-	-
CN(C)C1NC(=O)c2cc(-c3ccccc3)sc2N1 (stereo unspecified)	50µM	?	0	0	0	0
CCN(CC)c1ccc(NC2=C(Cl)C(=O)c3ccccc3C2=O)cc1	2.2µM	2.5µM	0	4µM	0	0
O=C(O)c1cccc(-c2ccc(/C=N/Nc3nn[nH]n3)o2)c1	56µM	56µM	0	0	?	0
CCOC(=O)c1ccccc1NC(=O)N1CCCN(S(=O)(=O)c2ccc3c(ccn3CC)c2)CC1	0	0	0	0	-	-
N#Cc1ccc(OCC(=O)NCCCn2ccnc2)cc1	-	63.1µM	0	0	0	0
CCOC(=O)c1ccc(NC(=O)CC2S/C(=N/N=C3/NC(=O)CS3)NC2=O)cc1 (stereo unspecified)	0	?	?	0	0	0
O=C(Nc1ccccc1Cl)c1sc2cccc(Cl)c2c1Cl	0	0	0	0	-	-
CCOC(=O)C1=C(C)N(CCCC(=O)O)C(=O)NC1c1ccccc1 (stereo unspecified)	-	0	-	0	-57	0
COc1ccc(C(=O)/C(C#N)=N/Nc2ccc([N+](=O)[O-])cc2)cc1	7.1µM	7.9µM	0	?	0	0
OC(CNC1Cc2ccccc2C1)c1ccccc1 (stereo unspecified)	0	0	0	0	0	0
O=C(CCC1N=C2c3ccccc3N=C(SCc3ccccc3Cl)N2C1=O)N1CCN(c2ccccc2)CC1 (stereo unspecified)	?	?	0	0	-	-
Cc1ccccc1NC(=O)CCC(=O)N/N=C/c1cc([N+](=O)[O-])ccc1O	?	0	0	0	0	0
COc1ccccc1NC(=O)CSc1nc2ncccc2[nH]1	0	0	0	0	-	0
O=C1CCCN1CCCNCC(O)c1ccccc1 (stereo unspecified)	?	1µM	0	?	0	0
O=C(Nc1cccc(F)c1)c1ccc(S(=O)(=O)N2CCCCC2)cc1	0	0	0	0	0	0
C(=NN1CCCCCC1)c1ccc2c(c1)OCO2	-	50.1µM	-	?	0	0
Cc1cc(=O)[nH]c(SCC(=O)Nc2nc3ccccc3s2)n1	?	0	0	0	0	?
CSCC(C)N1CCC(n2nccc2NC(=O)CCc2ccccc2)CC1 (stereo unspecified)	0	0	0	0	0	0
Cn1nc(C(F)(F)F)c(C#N)c1N1CCN(c2ccccn2)CC1	0	50.1µM	0	0	0	23.8µM
Cc1ccc(-c2cc3c(n2-c2ccc(F)cc2)CC(C)(C)CC3=O)cc1	0	0	0	0	-	-
CCOC(=O)c1cc2c(ccn2C)n1Cc1cc(C)ccc1C	50µM	25µM	0	?	-	0
O=C1Nc2ccccc2C1=Nc1ccc(S(=O)(=O)Nc2nccs2)cc1	0	56µM	0	0	-79	27µM
SMILES	BAZ2B block	JMJD2A Tudor inh	KAT2A inh	HP1b chromo inh	PI5P4Ka inh	PLK1 PBD block
N#CN=c1snc(-c2ccccc2Cl)n1-c1ccc(F)cc1	-	0	-	0	-	-
CO/N=C/CC(=O)c1ccc(-c2ccccc2)cc1	0	0	0	0	0	0
C=CCOc1cccc(NC(=O)c2ccccc2SC)c1	0	0	0	0	0	27µM
Cc1cccc(N2CCN(C(=O)c3ccc4c(c3)c(C)c(C)n4C)CC2C)c1 (stereo unspecified)	22.4µM	28.2µM	0	39.8µM	0	0
Clc1ccc(NCc2nc3ccccc3n2CCOc2ccccc2)cc1	0	0	0	0	-	-
CCC(C)(C)n1nnnc1C(c1ccc(OC)c(OC)c1)N1CCN(c2ccc(OC)cc2)CC1 (stereo unspecified)	50µM	28µM	0	0	0	0
O=c1cc(N2CCN(Cc3ccccc3)CC2)[nH]c(=O)n1-c1cccc(C(F)(F)F)c1	0	0	0	0	-	0
O=C(N/N=C/c1ccccc1)c1cc[n+]([O-])cc1	0	0	0	0	0	0
